Several values for one entry are separate records, joined by “and”; a condition that tells them apart may be missing. Equal entries are not always repeated. Results filed as inconclusive are left out. A call without a number means that no potency is given here. Activity calls are given as the source filed them. Unless noted, calls come from the whole dose curve.
Target: Peroxisome proliferator-activated receptor gamma (Homo sapiens) (UniProt P37231)
Test: qHTS assay for small molecule antagonists of peroxisome proliferator-activated receptor gamma signaling (AID 588537; active = well fitted inhibition curve with a large enough effect in the signal ratio, with a control signal flat, not every such curve was filed as active; the % refers to the signal ratio;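 note: reporter cells co-stimulated with 50 nM rosiglitazone agonist during compound treatment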)
Settings: HEK293 PPARg-UAS-bla, beta-lactamase ratio, antagonist mode; series mostly up to 76.8 µM
In short: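 Fluorescence at 460 and 530 nm (405 nm excitation) reported beta-lactamase cleavage of CCF4 after 2 h room-temperature loading. HEK293 reporter cells in 1% charcoal/dextran-treated FBS had received compound and rosiglitazone for 16 h.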

Peroxisome proliferator-activated receptor gamma (Homo sapiens), sequence (P37231 whole entry, looked up): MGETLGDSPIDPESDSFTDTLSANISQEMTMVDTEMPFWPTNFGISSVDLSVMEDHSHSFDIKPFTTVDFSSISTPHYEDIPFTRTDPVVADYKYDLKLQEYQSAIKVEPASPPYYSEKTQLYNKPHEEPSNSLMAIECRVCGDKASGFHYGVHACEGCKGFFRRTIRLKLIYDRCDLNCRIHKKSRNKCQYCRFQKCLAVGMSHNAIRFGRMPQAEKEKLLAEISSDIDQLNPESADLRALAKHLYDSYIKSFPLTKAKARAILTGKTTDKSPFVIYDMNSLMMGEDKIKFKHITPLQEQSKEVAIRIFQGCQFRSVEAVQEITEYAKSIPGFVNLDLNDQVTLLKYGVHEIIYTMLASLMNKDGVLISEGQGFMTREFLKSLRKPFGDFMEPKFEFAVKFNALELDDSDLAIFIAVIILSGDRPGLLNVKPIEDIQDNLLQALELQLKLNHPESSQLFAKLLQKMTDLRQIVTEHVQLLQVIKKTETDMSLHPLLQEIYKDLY

SMILES	Potency
CCNc1nc(Cl)nc(NCC)n1	inactive
O=C(NC(=O)c1c(F)cccc1F)Nc1cc(Cl)c(OC(F)(F)C(F)C(F)(F)F)cc1Cl (stereo not drawn)	inactive
O=c1n(Cl)c(=O)n(Cl)c(=O)n1Cl	inactive
C[C@H]1C(=O)O[C@@H]2CCN3CC=C(COC(=O)[C@](C)(O)[C@]1(C)O)[C@H]23	inactive

Target: Vitamin D3 receptor (Homo sapiens) (UniProt P11473)
Sequence (P11473 whole entry, looked up): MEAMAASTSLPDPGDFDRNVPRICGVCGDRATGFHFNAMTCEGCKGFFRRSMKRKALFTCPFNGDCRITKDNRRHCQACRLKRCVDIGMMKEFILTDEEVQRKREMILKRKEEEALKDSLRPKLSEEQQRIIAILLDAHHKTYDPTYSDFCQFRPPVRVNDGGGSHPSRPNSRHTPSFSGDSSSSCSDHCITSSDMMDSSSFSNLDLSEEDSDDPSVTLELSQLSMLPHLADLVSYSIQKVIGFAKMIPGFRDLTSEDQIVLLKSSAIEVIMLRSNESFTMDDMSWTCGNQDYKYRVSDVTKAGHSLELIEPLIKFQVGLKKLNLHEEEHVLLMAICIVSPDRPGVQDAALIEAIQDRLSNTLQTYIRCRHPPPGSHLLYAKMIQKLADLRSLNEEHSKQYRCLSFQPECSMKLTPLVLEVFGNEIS
Test: qHTS assay for small molecule antagonists of vitamin D receptor signaling (AID 588541);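 note: receptor activated by calcitriol during compound treatment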
Settings: HEK293T VDR-UAS-bla, beta-lactamase ratio, antagonist mode; series mostly up to 76.7 µM
In short: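 VDR-UAS-bla HEK293T cells in 2% charcoal-stripped FBS were stimulated with 1-alpha,25-dihydroxyvitamin D3 (3 nM final) plus compound for 16 h at 37 C. The beta-lactamase CCF4 readout was normalized to 50 nM agonist and DMSO, and Hill fits gave IC50.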

SMILES	outcome
CCNc1nc(Cl)nc(NCC)n1	inactive
C=CCOC(Cn1ccnc1)c1ccc(Cl)cc1Cl (stereo not drawn)	inactive
O=C(NC(=O)c1c(F)cccc1F)Nc1cc(Cl)c(OC(F)(F)C(F)C(F)(F)F)cc1Cl (stereo not drawn)	inactive
O=c1n(Cl)c(=O)n(Cl)c(=O)n1Cl	inactive
C[C@H]1C(=O)O[C@@H]2CCN3CC=C(COC(=O)[C@](C)(O)[C@]1(C)O)[C@H]23	inactive

Target: Vitamin D3 receptor (Homo sapiens) (UniProt P11473)
Test: qHTS assay for small molecule agonists of vitamin D receptor signaling (AID 588543)
Settings: HEK293T VDR-UAS-bla, beta-lactamase ratio, 16 h; series mostly up to 76.8 µM
In short: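 qHTS in agonist mode: compound titrations stimulate a VDR-driven β-lactamase reporter in HEK293T cells over 16 h at 37 °C. Response normalized to 50 nM 1α,25-dihydroxyvitamin D3 = 100%, DMSO = 0%; Hill fitting gives EC50 and maximal response.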

SMILES	outcome
CCC(=O)O[C@H]1CC[C@H]2[C@@H]3CCC4=CC(=O)CC[C@]4(C)[C@H]3CC[C@]12C	inactive
CCNc1nc(Cl)nc(NCC)n1	inactive
C=CCOC(Cn1ccnc1)c1ccc(Cl)cc1Cl (stereo not drawn)	inactive
Cc1ccc(N=CN(C)C=Nc2ccc(C)cc2C)c(C)c1	inactive
CN(C)C(=S)SSC(=S)N(C)C	inactive
O=C(NC(=O)c1c(F)cccc1F)Nc1cc(Cl)c(OC(F)(F)C(F)C(F)(F)F)cc1Cl (stereo not drawn)	inactive
O=c1n(Cl)c(=O)n(Cl)c(=O)n1Cl	inactive
C[C@H]1C(=O)O[C@@H]2CCN3CC=C(COC(=O)[C@](C)(O)[C@]1(C)O)[C@H]23	inactive
COP(=O)(OC)C(O)C(Cl)(Cl)Cl (stereo not drawn)	inactive

Tested on: not listed separately
Test: qHTS assay for small molecule agonists of retinoid X receptor alpha signaling (AID 588544)
Settings: HEK293T RXRa-UAS-bla, beta-lactamase reporter, 18 h; 530 nm emission

SMILES	max response
CCNc1nc(Cl)nc(NCC)n1	-18.2%
C=CCOC(Cn1ccnc1)c1ccc(Cl)cc1Cl (stereo not drawn)	-17.1% and -12.6%
O=C(NC(=O)c1c(F)cccc1F)Nc1cc(Cl)c(OC(F)(F)C(F)C(F)(F)F)cc1Cl (stereo not drawn)	11.9%
O=c1n(Cl)c(=O)n(Cl)c(=O)n1Cl	-19.7%
C[C@H]1C(=O)O[C@@H]2CCN3CC=C(COC(=O)[C@](C)(O)[C@]1(C)O)[C@H]23	-6.89%
